Records with an inconclusive call do not appear. Activity calls are given as the source filed them. The calls were made as follows: active = hit-call score of the fitted dose curve at least 0.9, where 1 is the maximum; inconclusive = response in the unintended direction; inactive = score below 0.9.
Read-out: sulfotransferase (SULT2A), SULT2A1 (gene 6822)
Assay: CLD_SULT2A_48hr: CellzDirect (CLD) Gene Expression Assay for sulfotransferase (SULT2A) at 48 hours (AID 2283710);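 also: hits raise SULT2A1 transcript above the 0.2% DMSO vehicle baseline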
Summary of the method: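 SULT2A1 transcript measured by qNPA chemiluminescence in human primary hepatocyte cultures after 48 h, with fresh dosing solutions on two consecutive days; gain-of-signal fitting against 0.2% DMSO vehicle; cytotoxicity annotated from phase-contrast morphology.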

Structure (SMILES)	AC50	outcome
CCOP(=O)(OCC)Oc1cc(C)nc(C(C)C)n1	4.2 µM (active)	–
C#CC(C)(C)NC(=O)c1cc(Cl)cc(Cl)c1	5.38 µM (active)	–
COc1cccc(C(=O)NN(C(=O)c2cc(C)cc(C)c2)C(C)(C)C)c1C	–	inactive
CCOP(=S)(OCC)Oc1ccc([N+](=O)[O-])cc1	5.32 µM (active)	–
C[Si](Cn1cncn1)(c1ccc(F)cc1)c1ccc(F)cc1	–	inactive

— PubChem BioAssay (EPA / NIEHS)
